# In the supplement of paper PMC12282887:
# ± gives the standard deviation of the averaged measurements.
# What was measured:
# Experiment in all cases: promoter activity interaction Z-score (Lux/OD deviation from empty-vector control); higher = stronger promoter induction by the compound
# [1] = test system: E. coli BW25113 acrABp lux reporter
# In short: (§1)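 E. coli BW25113 luxCDABE reporter strains grew at 37°C in 40 µl LB Lennox in 384-well plates, with OD600 and luminescence read every 30 min for 12 h. After integration over 0–8 h for wild type or 1–9 h for deletion strains, wells under 10% of the median growth value were removed. Each score is the Z-transformed residual of growth-normalised luminescence fitted against a control.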
# [2] = test system: E. coli BW25113 marRABp lux reporter
# In short: as §1
# [3] = test system: E. coli BW25113 micFp lux reporter
# In short: as §1
# [4] = test system: E. coli BW25113 ompFp lux reporter
# In short: as §1
# [5] = test system: E. coli BW25113 robp lux reporter
# In short: as §1
# [6] = test system: E. coli BW25113 soxSp lux reporter
# In short: as §1
# [7] = test system: E. coli BW25113 tolCp lux reporter
# In short: as §1
# [8] = 9.8 µg/ml, genetic background: wild type
# [9] = 9.8 µg/ml, genetic background: ΔmarA
# [10] = 9.8 µg/ml, genetic background: Δrob
# [11] = 9.8 µg/ml, genetic background: ΔsoxS
# [12] = 19.5 µg/ml, genetic background: wild type
# [13] = 19.5 µg/ml, genetic background: ΔmarA
# [14] = 19.5 µg/ml, genetic background: Δrob
# [15] = 19.5 µg/ml, genetic background: ΔsoxS
# [16] = 39 µg/ml, genetic background: wild type
# [17] = 39 µg/ml, genetic background: ΔmarA
# [18] = 39 µg/ml, genetic background: Δrob
# [19] = 39 µg/ml, genetic background: ΔsoxS
smiles,measurement,setting,value
c1ccc(-c2ccccn2)nc1 [2-2-Bipyridyl],promoter activity interaction Z-score,[1]; [8],-0.38 ± 0.11
same,promoter activity interaction Z-score,[1]; [9],-0.262 ± 0.49
same,promoter activity interaction Z-score,[1]; [10],-0.666 ± 0.24
same,promoter activity interaction Z-score,[1]; [11],-0.339 ± 0.48
same,promoter activity interaction Z-score,[1]; [12],-0.678 ± 0.23
same,promoter activity interaction Z-score,[1]; [13],0.0964 ± 1.5
same,promoter activity interaction Z-score,[1]; [14],-0.696 ± 0.048
same,promoter activity interaction Z-score,[1]; [15],-0.763 ± 0.36
same,promoter activity interaction Z-score,[1]; [16],-0.446 ± 0.45
same,promoter activity interaction Z-score,[1]; [17],1.4 ± 0.6
same,promoter activity interaction Z-score,[1]; [18],-0.276 ± 0.72
same,promoter activity interaction Z-score,[1]; [19],-0.305 ± 0.33
same,promoter activity interaction Z-score,[2]; [8],0.799 ± 0.78
same,promoter activity interaction Z-score,[2]; [9],0.4 ± 0.48
same,promoter activity interaction Z-score,[2]; [10],-0.042 ± 0.093
same,promoter activity interaction Z-score,[2]; [11],-0.2756 ± 0.0019
same,promoter activity interaction Z-score,[2]; [12],0.288 ± 0.12
same,promoter activity interaction Z-score,[2]; [13],0.637 ± 0.14
same,promoter activity interaction Z-score,[2]; [14],-0.32 ± 0.14
same,promoter activity interaction Z-score,[2]; [15],-0.0307 ± 0.0061
same,promoter activity interaction Z-score,[2]; [16],2.32 ± 0.13
same,promoter activity interaction Z-score,[2]; [17],2.22 ± 0.2
same,promoter activity interaction Z-score,[2]; [18],1.59 ± 0.24
same,promoter activity interaction Z-score,[2]; [19],1.67 ± 0.33
same,promoter activity interaction Z-score,[3]; [8],0.412 ± 0.33
same,promoter activity interaction Z-score,[3]; [9],0.243 ± 0.14
same,promoter activity interaction Z-score,[3]; [10],0.0359 ± 0.019
same,promoter activity interaction Z-score,[3]; [11],0.7191 ± 0.0054
same,promoter activity interaction Z-score,[3]; [12],1.15 ± 0.4
same,promoter activity interaction Z-score,[3]; [13],0.622 ± 0.29
same,promoter activity interaction Z-score,[3]; [14],0.498 ± 0.0061
same,promoter activity interaction Z-score,[3]; [15],3.01 ± 0.73
same,promoter activity interaction Z-score,[3]; [16],5.52 ± 0.58
same,promoter activity interaction Z-score,[3]; [17],0.943 ± 0.12
same,promoter activity interaction Z-score,[3]; [18],7.21 ± 1.5
same,promoter activity interaction Z-score,[3]; [19],9.5118 ± 0.00024
same,promoter activity interaction Z-score,[4]; [8],-0.0949 ± 0.034
same,promoter activity interaction Z-score,[4]; [9],-0.555 ± 0.58
same,promoter activity interaction Z-score,[4]; [10],-0.389 ± 0.39
same,promoter activity interaction Z-score,[4]; [11],-0.351 ± 0.17
same,promoter activity interaction Z-score,[4]; [12],-0.745 ± 0.54
same,promoter activity interaction Z-score,[4]; [13],-0.948 ± 0.58
same,promoter activity interaction Z-score,[4]; [14],-0.682 ± 0.16
same,promoter activity interaction Z-score,[4]; [15],-0.195 ± 0.78
same,promoter activity interaction Z-score,[4]; [16],-1.5 ± 0.86
same,promoter activity interaction Z-score,[4]; [17],-1.52 ± 0.45
same,promoter activity interaction Z-score,[4]; [18],-0.777 ± 0.2
same,promoter activity interaction Z-score,[4]; [19],0.325 ± 1.2
same,promoter activity interaction Z-score,[5]; [8],-0.0517 ± 0.47
same,promoter activity interaction Z-score,[5]; [9],0.352 ± 0.77
same,promoter activity interaction Z-score,[5]; [10],-0.375 ± 0.059
same,promoter activity interaction Z-score,[5]; [11],-0.326 ± 0.77
same,promoter activity interaction Z-score,[5]; [12],-0.772 ± 0.88
same,promoter activity interaction Z-score,[5]; [13],0.322 ± 0.12
same,promoter activity interaction Z-score,[5]; [14],-0.387 ± 0.49
same,promoter activity interaction Z-score,[5]; [15],-0.7 ± 0.084
same,promoter activity interaction Z-score,[5]; [16],-0.663 ± 1
same,promoter activity interaction Z-score,[5]; [17],0.193 ± 0.17
same,promoter activity interaction Z-score,[5]; [18],0.111 ± 0.013
same,promoter activity interaction Z-score,[5]; [19],1.63 ± 3.1
same,promoter activity interaction Z-score,[6]; [8],0.0863 ± 0.015
same,promoter activity interaction Z-score,[6]; [9],0.104 ± 0.016
same,promoter activity interaction Z-score,[6]; [10],-0.0121 ± 0.077
same,promoter activity interaction Z-score,[6]; [11],-0.208 ± 0.27
same,promoter activity interaction Z-score,[6]; [12],-0.706 ± 0.15
same,promoter activity interaction Z-score,[6]; [13],-0.407 ± 0.018
same,promoter activity interaction Z-score,[6]; [14],-0.63 ± 0.12
same,promoter activity interaction Z-score,[6]; [15],-0.64 ± 0.078
same,promoter activity interaction Z-score,[6]; [16],-1.84 ± 0.052
same,promoter activity interaction Z-score,[6]; [17],-1.08 ± 0.22
same,promoter activity interaction Z-score,[6]; [18],-1.495 ± 0.0068
same,promoter activity interaction Z-score,[6]; [19],-1.14 ± 0.73
same,promoter activity interaction Z-score,[7]; [8],-0.433 ± 0.08
same,promoter activity interaction Z-score,[7]; [9],-0.587 ± 0.68
same,promoter activity interaction Z-score,[7]; [10],-0.425 ± 0.56
same,promoter activity interaction Z-score,[7]; [11],0.264 ± 0.45
same,promoter activity interaction Z-score,[7]; [12],-1.32 ± 0.36
same,promoter activity interaction Z-score,[7]; [13],-0.963 ± 0.81
same,promoter activity interaction Z-score,[7]; [14],-0.8 ± 0.27
same,promoter activity interaction Z-score,[7]; [15],-0.588 ± 0.17
same,promoter activity interaction Z-score,[7]; [16],-0.831 ± 0.2
same,promoter activity interaction Z-score,[7]; [17],-1.07 ± 0.4
same,promoter activity interaction Z-score,[7]; [18],0.715 ± 0.83
same,promoter activity interaction Z-score,[7]; [19],1.8 ± 1.5
